We go through 60 molecules from PubChem BioAssay AID686978 (National Center for Advancing Translational Sciences (NCATS), 2013).

SMILES strings stand for the structures. Out of some 420,000 compounds screened, about 64,000 (15%) were called active. Inconclusive results (about 27%) are left out. Calls follow the shape of the dose curve; as a rule, active = well fitted inhibition curve with a large enough effect; inconclusive = small, poorly fitted or top-dose-only effect; inactive = flat fitted curve, though single readings scatter. The list is a sample of the results. Entries that show only a call come without a potency.
Potency is read from the fitted curve at half-maximal effect.

This assay is described as follows: qHTS for Inhibitors of human tyrosyl-DNA phosphodiesterase 1 (TDP1): qHTS in cells in absence of CPT. Also: nearly all actives have a fitted effect of over 55% in size. The conditions noted are these: DT40 Tdp1-/- hTDP1 cells, no CPT, ATP luminescence, 48 h; activity change, negative = growth inhibition: at 46.2 µM (top of the series). Summed up: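 Seeded 400 DT40-hTDP1 cells/well (vehicle DMSO, no 20 nM CPT); pinned compounds; ≥48 hr at 37 °C; CellTiter-Glo luminescence as viability measure.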
(In general: qHTS replaces the single test concentration by a dilution series.)
On to `COCCNc1ccnc(-c2cccc(NS(C)(=O)=O)c2)n1`, for which the Potency entry is “inactive”.

On to `CC1CCN(C(=O)COC(=O)CCC(=O)c2cccs2)CC1`, for which the Potency entry is “inactive”.

With `C=CCSc1nc2c(c(=O)[nH]1)C(C(C)C)C(C#N)=C(N)O2` (stereo not given), the Potency result is “inactive”.

`CC(=O)c1ccc(NC(=O)C(C)NCc2ccc(Cl)cc2)cc1` (stereo not given): the Potency result was “inactive”.

Take `Cn1cncc1COC(=O)c1ccc(Cl)cc1`: the Potency entry is “inactive”.

`COC(=O)Cc1csc(Nc2c(C)n(C)n(-c3ccccc3)c2=O)n1`: the Potency result is “inactive”.

With `COc1ccc(-c2nnc(-c3ccc4ccccc4c3)o2)cc1`, the Potency entry was “inactive”.

For `CCc1cc(-c2nnc(SCC(=O)NC3CC3)n2C)cs1`, the Potency result was “inactive”.

Turning to `CCOC(=O)c1c(-n2cnnn2)sc(C)c1C`, the Potency result is “inactive”.

On to `C=CCNc1scc(-c2ccccc2)[n+]1CC=C`, for which the Potency result was “inactive”.

As to `O=c1cc(CO)oc(CN2CCC(Cc3ccccc3)CC2)c1O`, the Potency result was “inactive”.

As to `Cc1cc2c(cc1S(=O)(=O)CCC(=O)NCc1ccccc1)OCC(=O)N2`, the Potency entry is “inactive”.

For `O=C(CC(c1ccccc1)c1ccccc1)NCC(O)c1ccc([N+](=O)[O-])cc1` (stereo not given), the Potency entry is “inactive”.

Take `Cc1cc(OCC(=O)Nc2c(C)n(C)n(-c3ccccc3)c2=O)ccc1[N+](=O)[O-]`: the Potency entry was “inactive”.

On to `Cc1ccn2cc(C(=O)NC3CCN(Cc4ccccc4)CC3)nc2c1`, for which the Potency result is “inactive”.

With `Cc1ccc2nc3n(c(=O)c2c1)CCC3`, the Potency entry is “inactive”.

Turning to `COc1cc(CN2CCC(n3nccc3NC(=O)CCCc3ccccc3)CC2)ccc1O`, the Potency result was “inactive”.

`COc1cc(CN(C(=O)c2ccccc2Br)c2ccccn2)cc(OC)c1OC`: the Potency is 13 µM (active).

Take `CC(NC(=O)c1cc2c(=O)n3ccccc3nc2n(C(C)C)c1=N)c1ccccc1` (stereo not given): the Potency is 18.4 µM (active).

On to `CC(=O)Cc1nsc(NC(=O)c2ccc(COc3ccc(C)cc3)o2)n1`, for which the Potency entry is “inactive”.

With `COc1ccc(OC)c(-c2noc(N3CCN(c4cc(Cl)ccc4C)CC3)n2)c1`, the Potency is 25.9 µM (active).

Consider `CCOc1ccc(S(=O)(=O)Nc2ccc(OC)nc2)cc1`, for which the Potency is 23.1 µM (active).

As to `CCC(=O)c1ccc(N2CCN(C(=O)c3cc([N+](=O)[O-])ccc3F)CC2)c(F)c1`, the Potency was 16.4 µM (active).

Consider `CCOc1cc(/C=N/n2cnnc2)c(Br)cc1O`, for which the Potency entry was “inactive”.

In the case of `CC(=O)Nc1nc(C)c(-c2csc(Nc3ccc(S(N)(=O)=O)cc3)n2)s1`, the Potency result was “inactive”.

Regarding `Cc1cc(C)n(-c2nnc(C)n2NC(=O)c2cccc(Cl)c2)n1`, the Potency entry was “inactive”.

In the case of `Cc1cn(C)c(=O)n(C)c1=O`, the Potency result was “inactive”.

Regarding `COc1ccc(NC(=O)CNC(=O)Cc2ccccc2)cc1OC`, the Potency entry is “inactive”.

`Cc1ccc(-c2nc3ccc(Cl)cn3c2Cc2ccccc2)cc1`: the Potency is 20.6 µM (active).

As for `CCOc1ccc(-n2c(SCC(=O)NCc3ccccc3)nc3n[nH]c(C)c3c2=N)cc1`, the Potency was 7.31 µM (active).

As to `Nc1ccc(S(=O)(=O)NC(=O)c2ccccc2)cc1`, the Potency entry was “inactive”.

As for `O=C(CCS(=O)(=O)c1cc(Br)cc2c1N(C(=O)C1CC1)CC2)Nc1ccc(Br)cc1F`, the Potency result is “inactive”.

Consider `O=C(NC(=O)c1ccccc1)Nc1ccccc1O`, for which the Potency entry was “inactive”.

For `Cc1[nH][nH]c(=O)c1N=Nc1ccccc1`, the Potency entry was “inactive”.

For `COc1ccc(-c2csc(Nc3ccc(O)cc3)n2)cc1`, the Potency is 6.51 µM (active).

Turning to `OCC1(CCc2ccccc2)CCN(Cc2ccc3nsnc3c2)CC1`, the Potency result is “inactive”.

With `O=C(Nc1ncccn1)c1cccs1`, the Potency entry is “inactive”.

For `COc1ccc(/C(N)=N/OC(=O)Cc2ccccc2)cc1`, the Potency result was “inactive”.

Turning to `CCOc1ccc(S(=O)(=O)N2CCN(C(=O)c3oc4ccccc4c3C)CC2)cc1`, the Potency result was “inactive”.

As for `CCOC(=O)c1ccccc1NC(=O)c1sc2nc(-c3ccc(F)cc3)cn2c1C`, the Potency entry was “inactive”.

`Cc1nn(-c2ccc(N3CCCCC3)nn2)c(C)c1CCC(=O)NCc1ccccc1F`: the Potency entry is “inactive”.

Consider `CCOc1ccc(CNC(=O)c2cc(=O)[nH]c3ccc(S(=O)(=O)N4CCCCC4)cc23)cc1`, for which the Potency entry was “inactive”.

Consider `CCOc1cccc2cc(C(=O)OCC(=O)Nc3c(C)cccc3CC)c(=O)oc12`, for which the Potency entry was “inactive”.

Turning to `CCN(CC)c1ccc(/C=C/c2c(C)cnc3ccc(C)cc23)cc1`, the Potency is 20 µM (active).

Consider `CCOCCCNC(=S)N1CCC(NC(=O)C2CCCCC2)CC1`, for which the Potency result is “inactive”.

As for `CC(C)=CCc1ccc(O)c(=O)cc1C(C)C`, the Potency is 20.6 µM (active).

In the case of `O=C1CC(c2ccccc2)CC(O)=C1C=NCCN1CCOCC1` (stereo not given), the Potency entry is “inactive”.

For the molecule `CCOC(=O)c1cccc(NC(=O)CN2C(=O)C3CC=CCC3C2=O)c1` (stereo not given), the Potency result is “inactive”.

For the molecule `Cc1ccc2nc(Nc3ccccc3O)nc(-c3ccccc3)c2c1`, the Potency result was “inactive”.

In the case of `CC(=O)NC1=NC(=O)CS1`, the Potency entry was “inactive”.

Consider `O=C(CSc1nc2ccccc2c(=O)n1-c1ccccc1F)N1CCOCC1`, for which the Potency entry was “inactive”.

With `CCn1c(SCC(=O)Nc2sc(C)c(C)c2C#N)nnc1C1CC1`, the Potency result was “inactive”.

Take `Nc1nonc1-n1nnc(C(=O)N/N=C/c2ccc(Cl)cc2)c1-c1ccc2c(c1)OCO2`: the Potency entry is “inactive”.

In the case of `CC(=O)Nc1ccc(CN2CCC(Oc3ccc(C(=O)N4CCCC4)cc3)CC2)cc1`, the Potency entry was “inactive”.

Regarding `CCCCCc1c(-c2cccc(Br)c2)ncn1CCc1ccccc1OC`, the Potency was 18.4 µM (active).

As to `COc1cc(NC(=O)N2CCOCC2)cc(OC)c1`, the Potency entry was “inactive”.

For `CC(C)C[C@H](NC(=O)Nc1cccc(C(F)(F)F)c1)C(=O)O`, the Potency entry was “inactive”.

For the molecule `CCCOC(=O)c1ccc(N2C(=O)c3ccccc3C2=O)cc1`, the Potency entry is “inactive”.

With `CCOC(=O)CN1C(=O)C(O)(CC(=O)c2ccccn2)c2ccccc21` (stereo not given), the Potency is 4.11 µM (active).

Turning to `CC(=O)Oc1ccc(C)cc1N1C(=O)c2ccc(C(=O)O)cc2C1=O`, the Potency result is “inactive”.
